ST2 inh: blocks human ST2 binding to IL-33; Q01638; AlphaLISA ST2-Fc/biotin-IL-33 interaction, 1 h; inhibition, % for hits at 17 µM; 78,000 compounds, 2.3% hits; AID 1259354; in the data active means inhibition above about 30%
Target sequence (Q01638 whole entry, looked up): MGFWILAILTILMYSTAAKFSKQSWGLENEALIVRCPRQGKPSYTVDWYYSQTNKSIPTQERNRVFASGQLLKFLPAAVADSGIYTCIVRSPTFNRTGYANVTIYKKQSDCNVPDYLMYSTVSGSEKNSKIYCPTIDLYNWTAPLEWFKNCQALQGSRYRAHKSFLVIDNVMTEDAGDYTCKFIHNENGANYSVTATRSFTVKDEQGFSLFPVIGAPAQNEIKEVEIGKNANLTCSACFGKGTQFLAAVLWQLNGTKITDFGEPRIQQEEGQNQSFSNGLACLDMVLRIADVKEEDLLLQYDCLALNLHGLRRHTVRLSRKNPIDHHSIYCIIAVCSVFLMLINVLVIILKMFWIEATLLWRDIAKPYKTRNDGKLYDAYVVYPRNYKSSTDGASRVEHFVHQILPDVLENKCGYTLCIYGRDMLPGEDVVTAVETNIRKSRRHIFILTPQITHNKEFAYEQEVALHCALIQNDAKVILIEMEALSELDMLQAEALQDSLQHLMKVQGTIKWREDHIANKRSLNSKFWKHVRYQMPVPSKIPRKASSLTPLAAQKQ
Starred values were filed as active, the others as inactive; i = inactive. The sample as a whole holds a higher share of hits than the screen did.

SMILES | ST2 inh
CC(C)C(NC(=O)C1CCCCC1)C(=O)N1CCN(c2ccc(F)cc2)CC1 (stereo not given) | i
CCCCN(C)C(=O)C1c2ccccc2C(=O)N2CCc3ccccc3C12 (stereo not given) | i
COc1ccc(N2CCN(CCCNC(=O)c3cccn3-c3nnc(N4CCCCC4)s3)CC2)cc1 | 31%*
O=C(c1ccccc1Oc1ccccc1)N1C[C@@H]2[C@H](C1)[C@H]1CC[C@@H]2O1 | i
CCc1cc2c(=O)c(-c3ccc(F)cc3)c(C)oc2c(CN(C)C)c1O | i
CCC(C)NC(=O)c1ccc(-c2cccc3ccnn23)o1 (stereo not given) | i
Cc1cccc(-c2cnc(-c3ccncc3)nc2C2CCN(C(=O)COc3ccccc3)CC2)c1 | i
C=CCN(Cc1ccc(F)cc1)C(=O)c1c[nH]c2c(C)cccc2c1=O | i
Cc1ccc(C(=O)Nc2cc(-c3nc4ncccc4o3)ccc2C)cc1C | i
Cc1ccc(C(=O)Nc2cc(Cl)ccc2C)cc1 | i
COc1ccc(-c2nnc(NC(=O)c3ccc(C)cc3)s2)cc1 | i
CCCCc1ncc(CN2CCN(Cc3ccc(OCC)cc3)C(CCO)C2)[nH]1 (stereo not given) | i
CC(=O)N1CCC(N2C[C@H](O)C[C@H]2c2nc(-c3ccc4c(c3)OCO4)no2)CC1 | 42%*
COc1ccccc1Oc1ncccc1CNC(=O)C1CC=CCC1 (stereo not given) | i
CN(C)c1oc(-c2ccccc2)nc1S(=O)(=O)c1ccccc1 | i
COc1ccc(N2COc3ccc(Cl)cc3C2)cc1 | 37%*
Cn1cc(SCC(=O)Nc2ccccc2)c2ccccc21 | i
COc1ccccc1-c1nc2sc3c(c2c(=O)[nH]1)CCCC3 | i
Cc1ccncc1-c1ccc(C(C)N2CCCC2)cc1 (stereo not given) | i
Cc1cc(N2CCC3(CC2)OCCO3)n2nc(C)c(-c3ccc(Cl)cc3)c2n1 | i
CCc1ccc(S(=O)(=O)N=C2C=C(Nc3ccccc3OC)C(=O)c3ccccc32)cc1 | 95%*
COc1ccc(C(=O)Nc2ccc(Cl)c(-c3nc4ncccc4o3)c2)cc1OC | i
Oc1cccc(C=Nc2ccc(Cl)c(Cl)c2)c1O | i
COc1ccc(NC(=O)CC2SC(N)=NC2=O)c([N+](=O)[O-])c1 (stereo not given) | i
O=c1c2sccc2n(Cc2cccc(F)c2)c(=O)n1-c1ccccc1 | i
SMILES | ST2 inh
COc1ccccc1-c1cccc(C(=O)NCCN2CCOC2=O)c1 | 31%*
CCC(=O)Oc1ccc2c(=O)c(-c3ccccc3OC)coc2c1 | i
O=c1/c(=C/c2ccccn2)sc2n1CN(c1cccc(C(F)(F)F)c1)CN=2 | i
O=[N+]([O-])CC(SCCO)c1ccc(O)cc1 (stereo not given) | i
O=C(c1nn2cc(Br)cnc2c1Br)N1CCOCC1 | i
COc1ccc(N2C(=O)C(N3C(=O)c4ccccc4C3=O)C2c2cccc(OC)c2)cc1 (stereo not given) | i
Cc1ccc(Cn2c(=O)c(CCC(=O)O)nc3ccccc32)cc1 | i
CSc1ccc(C2Nc3cccc4cccc(c34)N2)cc1 | 31%*
COC(=O)c1ccc(N2C(=O)c3ccc(C(=O)OC(C)C(=O)c4ccc(C)cc4)cc3C2=O)cc1 (stereo not given) | i
Cc1cc(Nc2ccccc2)nc(Nc2ccc(NC(=O)c3cccc(Br)c3)cc2)n1 | i
COc1ccc(-c2c(C#N)c(N)nc(OC)c2C#N)c(OC)c1 | i
CC(O)=Cc1nc2ccccc2nc1C=C(C)O | 38%*
COc1ccc(OC)c(C2CCN(CC(=O)O)C2)c1 (stereo not given) | i
CC(C)c1ccc(CNC(=O)CCCc2nc3cccnc3n2Cc2ccccc2)cc1 | i
CCc1ccccc1NC(=O)c1cccc([N+](=O)[O-])c1 | i
COc1ccccc1NC(=O)C(C(C)C)N1C(=O)c2ccccc2C1=O (stereo not given) | i
COc1cc(C#CC(C)(C)O)c(OC)cc1C#CC(C)(C)O | i
O=C(Nc1ncc(S(=O)(=O)c2ccc([N+](=O)[O-])cc2)s1)c1ccccc1Br | i
O=C(C1CC1)N1CCc2cc(Br)cc(S(=O)(=O)NCc3ccc4c(c3)OCO4)c21 | 32%*
CCCC(=O)Nc1ccc(Nc2nc(C)cc(Nc3ccccc3)n2)cc1 | 31%*
Cc1ccc(C(=O)NC2CCCc3nc(-c4cccnc4)ncc32)s1 (stereo not given) | i
Cc1ccccc1Cn1c(-c2ccccc2F)nc2ccccc2c1=O | i
Cc1cc(NC(=O)/C=C\c2ccc3c(c2)OCO3)nc2c1c(=O)oc1ccccc12 | 43%*
O=C1NC(c2cccc(Br)c2)Nc2ccccc21 (stereo not given) | i
O=C(C1CCC(O)CC1)N1CCC(C2CCN(Cc3cccc(F)c3F)CC2)C1 (stereo not given) | i
SMILES | ST2 inh
COc1ccc([N+](=O)[O-])cc1NC(=O)c1cc2cc3ccc(C)cc3nc2s1 | 46%*
O=C1c2ccc([N+](=O)[O-])cc2C(=O)N1CN1CCCCC1 | i
c1ccc2[nH]c([C@H]3CCN(CC4CCCCC4)C3)nc2c1 | i
NC(=O)CSc1n[nH]c(-c2ccccc2)n1 | i
COc1cccc2c1OC1(C)CC2NC(=O)N1c1cccc(Cl)c1 (stereo not given) | i
CCOc1ccccc1CNS(=O)(=O)c1ccc2[nH]c(=O)sc2c1 | i
O=C(COC(=O)c1ccccc1O)c1ccc(Br)cc1 | 90%*
Cc1c(C(=O)NC(C)c2ccccc2)oc2ccc(S(=O)(=O)N3CCCCCC3)cc12 (stereo not given) | i
Cc1nc2cc(-c3ccccc3)nn2c(C)c1CCC(=O)NC(C)c1ccccc1 (stereo not given) | i
C=CCN(C)C(=O)[C@@H]1C[C@@H](O)[C@H](O)[C@@H]2NC(=S)N(c3cccc(C(F)(F)F)c3)[C@@H]21 | i
COc1ccc(CN(C)C(C)c2ccccn2)c(C)c1C (stereo not given) | i
CC(=O)c1ccc(N2CCC(O)(CO)CC2)nc1 | i
O=[N+]([O-])c1ccc(OCCO)c(OCCO)c1 | i
CCCCOC(=O)C1=C(C)Nc2nnnn2C1c1ccccc1C (stereo not given) | i
CCN(CC)C(=NS(=O)(=O)c1cc(C)ccc1C)c1ccccc1 | i
CC(Cc1c[nH]c2ccccc12)NC(=O)C1CC1 (stereo not given) | i
Cc1ccccc1CN1C(=O)C(O)(CC(=O)c2ccncc2)c2ccccc21 (stereo not given) | i
O=[N+]([O-])c1ccc(N2CCN(Cc3ccc(Br)o3)CC2)cc1 | 38%*
CC(C)c1cc(C(=O)Nc2ccc(Br)cc2)no1 | i
COc1cccc(C(C)N(C)Cc2cn(C)nc2-c2cccc(Cl)c2)c1 (stereo not given) | i
N#CC1=C(N)n2c(s/c(=C/c3cccs3)c2=O)=C(C#N)C1c1cccs1 (stereo not given) | i
Cc1nn(-c2ccc(F)cc2)c(C)c1[C@@H]1C=C[C@@H](NC(=O)c2ccco2)C1 | i
O=C(Nc1nonc1-c1nc2ccccc2[nH]1)c1ccccc1Cl | 32%*
COc1cc(C=O)ccc1OCCOc1ccc(Br)cc1Cl | i
COc1cc(/C=c2\sc3n(c2=O)CN(c2ccc(C)cc2)CN=3)c([N+](=O)[O-])cc1OC | 38%*

Screens as filed in PubChem.
